Assay outcomes deposited in PubChem by National Center for Advancing Translational Sciences (NCATS).
Rows were chosen to be rich in hits. Some 19% of all compounds tested hit in one or more screens of this group.
TDP1 cell CPT: qHTS for Inhibitors of human tyrosyl-DNA phosphodiesterase 1 (TDP1): qHTS in cells in presence of CPT; chicken DT40 Tdp1-/-;hTDP1 cells + 20 nM CPT, ATP luminescence, 48 h; Potency, µM (top dose mostly 46.2 µM), for the others: top-dose activity change, negative = growth inhibition, usual class: inhibitors; 420,000 compounds, 12% hits; note: potency is the fitted concentration of half-maximal effect; nearly all actives have a fitted effect of over 55% in size
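Cell growth measured by CellTiter-Glo luminescence after a minimum 48 h, 37 C compound exposure with 20 nM CPT in Tdp1-knockout DT40 cells stably expressing hTDP1, seeded 400/well; qHTS titration format.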
IL1B secr inh: qHTS for Inhibitors of Inflammasome Signaling: IL-1-beta AlphaLISA Primary Screen; 360,000 compounds, 4.7% hits; THP-1 LPS/ATP IL-1B secretion, AlphaLISA, 16 h; hits give low values; activity change, % at 57.5 µM; in the data active = activity change below about -50%; inconclusive = mostly about -30% to -49%
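THP-1 cells pretreated 1 hr with compounds (up to 57.5 uM final), then stimulated with LPS (250 ng/mL final) plus ATP (1.25 mM final); secreted IL-1B measured by AlphaLISA after 16 hr, decreased signal indicating inhibition.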
ELG1 DNA repair: qHTS screen for small molecules that inhibit ELG1-dependent DNA repair in human embryonic kidney (HEK293T) cells expressing luciferase-tagged ELG1. HEK293T ELG1-luciferase reporter, luminescence, 16 h; DNA damage induced by 5-fluorouridine. Potency, µM (highest dose often 46.1 µM), inactives show at the highest dose activity change, negative = inhibition, hits mostly inhibitors. 330,000 compounds, 2.3% hits; note: potency is the fitted concentration of half-maximal effect; nearly all actives have a fitted effect of over 55% in size
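DMSO vehicle served as the neutral condition. Each well held 2,000 cells given 5-fluorouridine plus compound; after 16 hr at 37 °C/5% CO2, ONE-Glo was added and luciferase measured 30 min later.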
HT1080 IDH1KD tx: qHTS for induction of synthetic lethality in tumor cells producing 2HG: qHTS for the HT-1080-IDH1KD cell line | 360,000 compounds, 2% hits | HT-1080 IDH1 knockdown viability, ATP luminescence, 48 h | Potency, µM (doses to about 46.1 µM), for inactives: at the highest dose activity, negative = toxicity, hits mostly cytotoxic;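 note: potency is the fitted concentration of half-maximal effect; 0% = DMSO wells and -100% = cell-free medium wells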
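IDH1KD HT-1080 cells, 750/well, RPMI + 5% FBS; compound pinned after 2 h settling; 48 h, 37 °C; CellTiter-Glo luminescence; % activity normalised to DMSO and no-cell wells; curves fitted, classed by r2 and efficacy.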
HT1080-NT tox: qHTS for induction of synthetic lethality in tumor cells producing 2HG: qHTS for the HT-1080-NT fibrosarcoma cell line; HT-1080-NT fibrosarcoma viability, CellTiter-Glo ATP luminescence, 48 h; AID 686970, 2013; Potency, µM (titrated, usually from 46.1 µM), for inactives: at the top dose activity, negative = less viability, actives largely listed as cytotoxic; 360,000 compounds, 1.6% hits;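 note: NT is the 2HG producing partner of a matched IDH1 knockdown line; potency is the fitted concentration of half-maximal effect; 0% = DMSO-treated cells and -100% = media-only wells without cells; nearly all actives have a fitted effect of over 55% in size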
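HT-1080-NT; 750 cells/well; 5% FBS RPMI; 48 h compound, 37 degrees C; CellTiter-Glo luminescence; curve fitting and curve-class assignment.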
TDP1 cell noCPT: qHTS for Inhibitors of human tyrosyl-DNA phosphodiesterase 1 (TDP1): qHTS in cells in absence of CPT; DT40 Tdp1-/- hTDP1 cells, no CPT, ATP luminescence, 48 h; Potency, µM (highest dose often 46.2 µM), for the others: at the top dose activity change, negative = growth inhibition, usual class: inhibitors; 420,000 compounds, 15% hits; AID 686978, 2013; note: potency is the fitted concentration of half-maximal effect; nearly all actives have a fitted effect of over 55% in size
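Luminescent ATP content (CellTiter-Glo) served as the growth readout. Knockout chicken DT40 cells expressing human TDP1 were exposed to compounds without camptothecin for a minimum 48 hr at 37 °C.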
Active calls of the source: *; ! = not active in a repeat; [ ] = another dose, or the depositor's remark. Unless noted, calls come from the whole dose curve; as a rule, active = well fitted curve in the direction sought with a large enough effect; inconclusive = small, poorly fitted or top-dose-only effect, or another doubt; inactive = no such curve, though single readings can be large; an effect the other way counts as inactive or inconclusive. Unless noted, % is set by controls: 0 for no effect and ±100 for the full control effect.

CCNC(=O)c1cc2c(c(-c3cccc(-c4cccnc4)c3)n1)[C@H](CCO)N(S(C)(=O)=O)C2 was read as TDP1 cell CPT 4.6µM*, IL1B secr inh 41, HT1080 IDH1KD tx 2.3µM*, HT1080-NT tox inconclusive and TDP1 cell noCPT 4.1µM*.
`Cc1ccccc1OCC(O)CNCCOc1ccc(C(N)=O)cc1` (stereo not given) gave TDP1 cell CPT 0% and TDP1 cell noCPT -26%.
`COc1ccc(-c2cc(C)cc3c2OC(CNC(=O)c2cc(C(C)C)on2)C3)nn1` (stereo not given) gave TDP1 cell CPT 0%[9.04 µM] and TDP1 cell noCPT -21%.
Screening COc1ccc(Nc2cc(C(=O)NCCCOC(C)C)c3ccccc3n2)c(OC)c1 returned TDP1 cell CPT 16µM*, IL1B secr inh -6, ELG1 DNA repair inconclusive, HT1080 IDH1KD tx 13%, HT1080-NT tox 1% and TDP1 cell noCPT 16µM*.
CC(=O)c1c(C)[nH]c(C(=O)OCc2c(F)cccc2Cl)c1C was read as TDP1 cell CPT inconclusive, IL1B secr inh 36, ELG1 DNA repair 7.3µM*, HT1080 IDH1KD tx -1%, HT1080-NT tox -8% and TDP1 cell noCPT inconclusive.
For COc1ccc(CNC(=O)CSc2n[nH]c(-c3ccc(OC)cc3)n2)cc1 the results were TDP1 cell CPT 9.2µM* and TDP1 cell noCPT 13µM*.
Screening O=C(O)CC(C(=O)Nc1ccc(F)cc1)C1CCCO1 (stereo not given) returned TDP1 cell CPT -10%, IL1B secr inh -4, ELG1 DNA repair 6%, HT1080 IDH1KD tx -2%, HT1080-NT tox -1% and TDP1 cell noCPT inconclusive.
CCN(CC)S(=O)(=O)c1ccc(NC(=S)NC(=O)C2CCC2)cc1 was read as TDP1 cell CPT 18µM*, IL1B secr inh -17, ELG1 DNA repair inconclusive, HT1080 IDH1KD tx -10%, HT1080-NT tox -12% and TDP1 cell noCPT inconclusive.
Screening Cc1cccc(N2CCN(c3ccc4cc(S(=O)(=O)N5CCCCC5)ccc4n3)CC2)c1C returned TDP1 cell CPT 12µM*, IL1B secr inh 43, ELG1 DNA repair inconclusive, HT1080 IDH1KD tx 15%, HT1080-NT tox 3% and TDP1 cell noCPT 12µM*.
Screening CCOC(=O)c1ccc(NC(=S)NCCc2ccc(OC)c(OC)c2)cc1 returned TDP1 cell CPT inconclusive, ELG1 DNA repair inconclusive, HT1080 IDH1KD tx inconclusive, HT1080-NT tox -15% and TDP1 cell noCPT inconclusive.
`Nc1ncc(S(=O)(=O)Nc2ccc(F)cc2F)cn1` gave TDP1 cell CPT 1% and TDP1 cell noCPT 9%.
CSc1ncc2c(n1)-c1ccccc1N(Cc1ccc(F)cc1)S2(=O)=O was read as TDP1 cell CPT -4% and TDP1 cell noCPT 11%.
For COc1ccc(CCNc2oc(/C=C/c3cc(OC)c(OC)c(OC)c3)nc2C#N)cc1OC the results were TDP1 cell CPT 13µM* and TDP1 cell noCPT 12µM*.
For Cn1nc(C(C)(C)C)cc1NC(=O)C1(C)CCN1C(=O)CC(c1ccccc1)c1ccccc1 (stereo not given) the results were TDP1 cell CPT 18µM*, IL1B secr inh -20, HT1080 IDH1KD tx -6%, HT1080-NT tox 6% and TDP1 cell noCPT 18µM*.
Screening O=c1cc(O)c2ccc(O)cc2o1 returned TDP1 cell CPT inconclusive, IL1B secr inh -8, ELG1 DNA repair 27%, HT1080 IDH1KD tx -3%, HT1080-NT tox -15% and TDP1 cell noCPT inconclusive.
NC(=O)N=Nc1c2[nH]c3ccccc3nc-2c2ccccc12 was read as TDP1 cell CPT 16µM*, IL1B secr inh -89*, ELG1 DNA repair inconclusive, HT1080 IDH1KD tx -14%, HT1080-NT tox -18% and TDP1 cell noCPT 8.2µM*.
Screening COc1ccc(N2CCN(C(=O)COc3ncnc4ccccc34)CC2)cc1 returned TDP1 cell CPT 1%, IL1B secr inh 10, ELG1 DNA repair 28%, HT1080 IDH1KD tx -10%, HT1080-NT tox 4% and TDP1 cell noCPT -27%.
Cc1ncc2c(c1CNC(=O)c1cncs1)CCN(C(=O)c1cc(F)c(F)cc1F)C2 was read as TDP1 cell CPT 3%[9.04 µM] and TDP1 cell noCPT -22%.
For Cc1cccn2c(=O)c(C=NCc3ccco3)c(Nc3ccc(SC(F)F)cc3)nc12 the results were TDP1 cell CPT 26µM*, IL1B secr inh -5, ELG1 DNA repair -2%, HT1080 IDH1KD tx 8%, HT1080-NT tox 0% and TDP1 cell noCPT inconclusive.
`Cc1cc(C)cc(NC(=O)c2cccnc2)c1` gave TDP1 cell CPT 3%, IL1B secr inh -7, ELG1 DNA repair 4%, HT1080 IDH1KD tx -1%, HT1080-NT tox -4% and TDP1 cell noCPT -7%.
`CCCCN1CC(c2nc3ccccc3n2CCCCOc2ccccc2C)CC1=O` (stereo not given) gave TDP1 cell CPT 7.3µM* and TDP1 cell noCPT 5.8µM*.
COc1ccc(C(=O)NCC(=O)OCc2c(Cl)cccc2Cl)cc1OC was read as TDP1 cell CPT inconclusive, IL1B secr inh -7, ELG1 DNA repair 3%, HT1080 IDH1KD tx 2%, HT1080-NT tox 12% and TDP1 cell noCPT 15µM*.
